Active and inactive are the calls of the source. Rule for the calls: active = hit-call score of the fitted dose curve at least 0.9, where 1 is the maximum; inactive = score below 0.9.

The term AC50 denotes the concentration giving half of the maximal activity seen.

The nature of this test: CCTE_Shafer_MEA_acute_cross_correlation_area: CCTE's Neural Acute Assay for Area of Cross Correlation, Shafer Lab (AID 2284024).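 Note: curves fitted for loss of cross-correlation area so actives lower synchrony.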 Here is the method:
CCTE_Shafer_MEA_acute assay is conducted using Axion Biosystems 48 well microelectrode array (MEA) plates and Maestro recording system. Each well of the MEA plate contains a grid of 16 microelectrodes embedded in the culture surface. Electrically active cells, such as neurons, can be cultured over the electrodes, and electrical activity in these cells can be recorded extracellularly. The spontaneous firing of neurons is captured from each electrode on a microsecond timescale providing both temporally and spatially precise data. […] The CCTE_Shafer_MEA_acute assay uses primary cultures of rat cortical neurons. As these cultures mature over time, neural networks develop functional activity and form cohesive networks in which electrical activity can be highly coordinated. Baseline 40-minute recordings are made on days post-plating 13 or 15, followed by a secondary 40-minute recording after chemical exposure.CCTE_Shafer_MEA_acute_cross_correlation_area is a component of the CCTE_Shafer_MEA_acute assay. It measures the area under the well-wide pooled inter-electrode cross-correlation of action potential firing (not normalized to auto-correlations) within a window centered around 0 for the phase lag during a recording in a microelectrode array (MEA) using Axion Biosystems Maestro 768 channel amplifier with the AxIS adaptive spike detector. The recordings before and after chemical treatment are used to calculate a percent change in the cross correlation area in each well.Data from the assay component CCTE_Shafer_MEA_acute_cross_correlation_area was analyzed into 1 assay endpoint. This assay endpoint, CCTE_Shafer_MEA_acute_cross_correlation_area, was analyzed in the negative analysis fitting direction relative to DMSO as the negative control and baseline of activity. Using a type of functional reporter, gain or loss-of-signal activity can be used to understand electrical activity.
Spontaneous activity in the cortical cultures was recorded using an Axion Biosystems Maestro 768 channel amplifier and Axion Integrated Studios (AxIS) v1.8 (or later) software. The amplifier recorded from all channels simultaneously (gain = 1200 x; sampling rate = 12.5 kHz/channel): raw signals were filtered with a Butterworth band-pass filter (300-5000 Hz), which filters out slower local field potentials leaving only fast potentials, i.e., "spikes", arising from extracellular currents associated with action potentials (Pine 2006; Wheeler and Nam 2011). On-line spike detection of filtered signals was conducted with the AxIS adaptive spike detector, using a threshold of 8x the root mean squared (rms) noise on each channel. Any electrodes with rms noise levels greater than 5 uV were grounded (e.g., no data were recorded). Once grounded, an electrode was grounded for the duration of the experiment. All recordings were conducted at 37 C. Wells were deemed usable if on the day of the exposure >/= 10 electrodes were active (defined as >/= 5 spikes/min). On DIV 13 or 15, a minimum of three wells from one cortical culture preparation were treated with each compound (0.03-40 uM). Prior to recording baseline activity, each mwMEA plate was placed in the Maestro at 37 C and allowed to sit for 20 min while firing rates stabilized. Baseline activity (40 min) was recorded before the addition of each compound. An additional 40 min of spontaneous activity was recorded in the presence of each compound. Changes in network parameters relative to baseline were assessed following compound treatment.
With `OC[C@H]1O[C@H](O[C@]2(CCl)O[C@H](CCl)[C@@H](O)[C@@H]2O)[C@H](O)[C@@H](O)[C@H]1Cl`, the outcome was inactive.

Take `CCCCCCCCC=O`: the outcome was inactive.

For `C=C[Si](OCC)(OCC)OCC`, the compound was called inactive.

In the case of `Nc1cc([N+](=O)[O-])ccc1O`, the result was inactive.

In the case of `CCC(=O)OCc1ccccc1`, the AC50 was 9.43 nM (active).

For the compound `Cc1cc(C2(c3cc(C)c(O)cc3C)OS(=O)(=O)c3ccccc32)c(C)cc1O`, the call was inactive.

For `CC(=O)OCCC(C)CC(C)(C)C` (stereo unspecified), the outcome was inactive.

With `CC(C)(COC(=O)c1ccccc1)COC(=O)c1ccccc1`, the compound was called inactive.

In the case of `CN(C)C(=N)N=C(N)N`, the result was inactive.

Take `CC[Si](OC(C)=O)(OC(C)=O)OC(C)=O`: the result was inactive.

For the compound `NCCNCCN`, the outcome was inactive.

For `CC(=O)[C@H]1CC[C@H]2[C@@H]3CC=C4C[C@@H](O)CC[C@]4(C)[C@H]3CC[C@]12C`, the concentration at half-maximal activity (AC50) was 3 nM (active).

Take `COc1cc(C=O)ccc1OC(=O)C(C)C`: the call was inactive.

For `C=CCOC(=O)CCC1CCCCC1`, the call was inactive.

For the compound `OC1OC[C@@H](O)[C@H](O)[C@H]1O` (stereo partly specified), the result was inactive.

On to `C[C@H]1C[C@@H]2[C@H]([C@@H](O)C[C@@]3(C)[C@H]2CC[C@]3(O)C(=O)CO)[C@@]2(C)C=CC(=O)C=C12`, for which the concentration at half-maximal activity (AC50) was 4.5 nM (active).

These data come from PubChem BioAssay (EPA / NIEHS).
